# Test results as given in PubChem BioAssay.
# Activity calls are given as the source filed them.
# What was measured:
# [1] = anti-His antibody binders, primary screen, artefact control for SMM control protein annotation, biochemical, small-molecule microarray, 635 nm fluorescence (AID 1128); conditions: anti-His Alexa647 antibody binding, higher = more signal;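 also: score merges feature fluorescence with signal-to-noise for each printed compound spot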
# [2] = tested on: Human papillomavirus type 1a E7 protein (residues 1-88); experiment: HPV1a E7 small-molecule binders, primary screen, biochemical, small-molecule microarray, residues 1-88, 635 nm (AID 1129); conditions: small-molecule microarray binding, fluorescence 635 nm; higher = more signal
# [3] = target: Focal adhesion kinase 1 (Homo sapiens) (UniProt Q05397); experiment: small-molecule microarray binders of FAK, primary screen, biochemical, 635/667 nm fluorescence, BSA, DTT (AID 1130); conditions: PTK2 binding, 635 nm fluorescence, higher = more signal;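 also: composite of spot emission at 667 nm and signal to noise over triplicate slides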
# [4] = tested on: Fibrinogen (Alexa647-labelled); experiment: fibrinogen binders on compound microarrays, profiling panel, artefact control for SMM control-protein annotation, biochemical, small-molecule microarray, 635/667 nm fluorescence (AID 1131); conditions: fibrinogen-A647 binding fluorescence, higher = more signal;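 also: z-score merges 667 nm fluorescence with per-spot signal-to-noise over triplicate slides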
# [5] = target: Follistatin (Homo sapiens) (UniProt P19883); experiment: follistatin binders on small-molecule microarrays, primary screen, biochemical, small-molecule microarray, 635/667 nm fluorescence (AID 1132); conditions: FST binding, 635 nm fluorescence, higher = more signal
# [6] = target: Fibroblast growth factor 2 (Homo sapiens) (UniProt P09038); experiment: FGF2 binders on small-molecule microarrays, primary screen, biochemical, small-molecule microarray, 635/667 nm fluorescence (AID 1133); conditions: small-molecule microarray binding, FGF2, fluorescence 635/667; higher = more signal
# [7] = mitochondrial membrane potential change in A549 cells, profiling panel, cell-based, JC-1 fluorescence, basal, 24 h, 100 nL (AID 1138); conditions: higher = more signal;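 also: A549 lung adenocarcinoma cells under basal conditions with no added stimulus; test concentration not given here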
# Lefty1 = Lefty1 binders on small-molecule microarrays, primary screen, biochemical, small-molecule microarray, 635/667 nm fluorescence (AID 1139); conditions: small-molecule microarray binding, fluorescence 635/667; higher = more signal
# [8] = tested on: wheat germ agglutinin (Triticum aestivum), Alexa647-labelled; experiment: wheat germ agglutinin binders on compound microarrays, profiling panel, artefact control for SMM control-protein annotation, biochemical, small-molecule microarray, 635/667 nm fluorescence (AID 1140); conditions: WGA-A647 binding, 635 nm fluorescence, higher = more signal;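 also: score merges 667 nm feature emission with signal to noise over triplicate slides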
# [9] = target: Luciferin 4-monooxygenase (Photinus pyralis) (UniProt P08659); experiment: firefly luciferase enzyme inhibitors, primary screen, biochemical, luminescence, purified enzyme, 2006 set (AID 1141); conditions: SteadyGlo luminescence, 30 min, higher = more signal, called active from +8 up or from −8 down;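 also: cell-free assay with purified firefly luciferase at 100 ng per well in PBS; test concentration not given here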
# Chain of Luciferin 4-monooxygenase (Photinus pyralis) (P08659 whole entry, looked up): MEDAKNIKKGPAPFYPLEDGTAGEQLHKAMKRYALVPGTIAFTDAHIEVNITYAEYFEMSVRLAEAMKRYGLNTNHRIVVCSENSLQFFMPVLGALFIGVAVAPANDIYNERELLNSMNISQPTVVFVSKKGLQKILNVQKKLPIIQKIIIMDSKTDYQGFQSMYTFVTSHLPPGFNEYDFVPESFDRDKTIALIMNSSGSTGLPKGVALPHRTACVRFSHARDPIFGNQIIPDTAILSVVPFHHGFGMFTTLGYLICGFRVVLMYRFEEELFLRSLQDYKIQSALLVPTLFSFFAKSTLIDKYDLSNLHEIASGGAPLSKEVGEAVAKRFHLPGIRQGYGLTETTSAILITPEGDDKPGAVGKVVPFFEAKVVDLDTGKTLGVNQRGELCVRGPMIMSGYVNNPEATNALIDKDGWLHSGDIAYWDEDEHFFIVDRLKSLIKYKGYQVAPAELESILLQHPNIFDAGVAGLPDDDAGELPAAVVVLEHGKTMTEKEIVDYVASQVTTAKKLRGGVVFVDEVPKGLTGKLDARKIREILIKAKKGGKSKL
# Chain of Follistatin (Homo sapiens) (P19883 whole entry, looked up): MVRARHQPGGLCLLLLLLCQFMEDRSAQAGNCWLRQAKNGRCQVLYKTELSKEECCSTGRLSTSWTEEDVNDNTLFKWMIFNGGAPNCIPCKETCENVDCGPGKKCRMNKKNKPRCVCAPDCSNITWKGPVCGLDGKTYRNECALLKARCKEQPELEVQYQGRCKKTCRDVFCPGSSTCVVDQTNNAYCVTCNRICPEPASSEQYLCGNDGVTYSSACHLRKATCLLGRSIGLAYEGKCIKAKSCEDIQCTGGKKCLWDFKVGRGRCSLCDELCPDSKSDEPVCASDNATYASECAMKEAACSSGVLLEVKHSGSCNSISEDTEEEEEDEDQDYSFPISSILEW
# Chain of Fibroblast growth factor 2 (Homo sapiens) (P09038 whole entry, looked up): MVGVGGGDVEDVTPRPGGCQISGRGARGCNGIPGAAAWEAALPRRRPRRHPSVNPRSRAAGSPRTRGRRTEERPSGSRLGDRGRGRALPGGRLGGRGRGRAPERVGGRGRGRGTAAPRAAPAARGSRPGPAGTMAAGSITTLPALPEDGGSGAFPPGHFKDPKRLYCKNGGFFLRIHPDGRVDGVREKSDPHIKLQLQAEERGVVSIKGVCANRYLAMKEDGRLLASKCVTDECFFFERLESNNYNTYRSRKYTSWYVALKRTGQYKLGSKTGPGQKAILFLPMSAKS
# Chain of Focal adhesion kinase 1 (Homo sapiens) (Q05397 whole entry, looked up): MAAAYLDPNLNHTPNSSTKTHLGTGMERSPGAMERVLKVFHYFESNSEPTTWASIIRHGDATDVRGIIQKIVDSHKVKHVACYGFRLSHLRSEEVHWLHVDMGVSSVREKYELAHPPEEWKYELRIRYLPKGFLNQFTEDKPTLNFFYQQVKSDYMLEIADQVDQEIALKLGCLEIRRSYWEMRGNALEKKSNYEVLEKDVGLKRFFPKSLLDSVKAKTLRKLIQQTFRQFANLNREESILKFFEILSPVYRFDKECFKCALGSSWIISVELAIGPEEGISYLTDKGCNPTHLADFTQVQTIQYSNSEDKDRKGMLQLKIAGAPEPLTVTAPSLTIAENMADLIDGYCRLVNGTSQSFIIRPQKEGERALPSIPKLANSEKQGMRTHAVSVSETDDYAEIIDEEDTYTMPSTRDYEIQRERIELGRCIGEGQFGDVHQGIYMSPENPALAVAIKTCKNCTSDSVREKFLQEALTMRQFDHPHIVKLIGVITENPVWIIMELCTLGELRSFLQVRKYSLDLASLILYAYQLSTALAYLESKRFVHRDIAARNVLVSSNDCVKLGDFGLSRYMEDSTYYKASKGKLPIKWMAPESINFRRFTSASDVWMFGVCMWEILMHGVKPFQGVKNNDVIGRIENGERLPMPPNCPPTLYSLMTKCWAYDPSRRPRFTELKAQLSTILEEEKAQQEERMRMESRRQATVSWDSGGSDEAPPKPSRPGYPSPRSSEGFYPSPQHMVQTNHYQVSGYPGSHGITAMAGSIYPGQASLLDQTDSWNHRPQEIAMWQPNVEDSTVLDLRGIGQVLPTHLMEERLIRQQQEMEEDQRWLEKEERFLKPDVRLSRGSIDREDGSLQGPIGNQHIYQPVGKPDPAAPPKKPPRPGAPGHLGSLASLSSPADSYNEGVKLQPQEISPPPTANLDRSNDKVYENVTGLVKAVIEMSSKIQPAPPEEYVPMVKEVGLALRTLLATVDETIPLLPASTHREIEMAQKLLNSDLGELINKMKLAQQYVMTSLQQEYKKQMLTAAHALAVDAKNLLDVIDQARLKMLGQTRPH
SMILES,composite z-score [1],composite z-score [2],composite z-score [3],composite z-score [4],composite z-score [5],composite z-score [6],z-score [7],composite z-score (Lefty1),composite z-score [8],z-score [9]
COC(=O)[C@@]1(Cc2ccc(OC)cc2)[C@H]2c3cc(C(=O)N4CCCC4)n(Cc4c(CO)[nH]cc(C)c4=O)c3C[C@H]2CN1C(=O)c1ccccc1,1,1.24,0.502,0.91,-0.116,-0.0376,0.534,-0.116,0.723,0.835 (inactive)
C[C@@H]1ON(c2ccccc2)[C@H](c2ccccc2)[C@H]1C(=O)O,0.468,0.212,0.209,0.722,1.3,0.931,-0.152,0.309,0.607,-0.0018 (inactive)
Cc1ccc(S[C@]2(C(=O)NCCCN(C)C)CC(=O)N(Cc3ccccc3C(F)(F)F)[C@@H]2c2ccc(CO)cc2I)cc1,-0.626,-0.0904,0.591,-0.745,0.0315,-0.635,0.281,-1.32,-0.193,-0.514 (inactive)
C=CC1c2cc(O)c(OC)cc2CCN1C (stereo not given),0.586,-1.39,-0.636,-0.934,-0.424,-0.475,-0.0592,-1.23,0.356,-0.0535 (inactive)
N#Cc1ccc(NN2C(C(O)C3CC=CCC3)C=CC3C(=O)N(c4ccccc4)C(=O)C32)cc1 (stereo not given),0.118,1.28,0.534,1.02,0.46,1.05,0.0165,0.361,1.36,-0.852 (inactive)
CC(C)NC(=O)[C@@H]1c2ccccc2C(=O)N(Cc2ccc(OC(F)(F)F)cc2)[C@H]1c1ccc(CO)cc1,0.7,1.18,0.344,0.529,1.34,1.22,0.107,0.868,0.45,0.441 (inactive)
C=CCN1C(=O)[C@@]2(O[C@@H](CCn3cc([C@H](O)c4ccccc4)nn3)[C@H]([Si](C)(C)c3ccc(OC)cc3)[C@H]2C)c2cc(N3C(=O)c4cccc5cccc3c45)ccc21,0.338,-0.526,-0.204,-0.295,-0.638,-0.722,1.36,-0.475,-0.22,-0.0152 (inactive)
Cc1ccc(S[C@]2(C(=O)NCc3ccccc3)CC(=O)N(Cc3ccccc3C(F)(F)F)[C@@H]2c2ccc(CO)cc2)cc1,-0.645,-0.347,-0.496,0.443,-1.4,-0.574,0.802,-1.51,-0.212,-0.0819 (inactive)
O=C1O[C@@H](c2ccccc2)[C@@H](c2ccccc2)N2[C@@H](c3ccc(OCCO)cc3)[C@]3(C(=O)Nc4ccc(C#CCCO)cc43)[C@@H](C(=O)O)[C@H]12,2.76,1.14,0.453,0.95,1.11,0.871,0.329,0.45,1.14,-1.71 (inactive)
COc1ccc([Si](C)(C)[C@@H]2[C@@H](CC(=O)N3Cc4ccccc4C[C@H]3CO)O[C@]3(C(=O)N(Cc4ccc(N5CCOC5=O)cc4)c4ccccc43)[C@H]2C)cc1,1.74,0.986,0.239,0.55,1.32,1.49,0.138,1.53,0.914,-0.912 (inactive)
CC(C)=CCCC=C(C)C(O)C1C=CC2C(=O)N(c3ccccc3)C(=O)C2N1Nc1ccc(C#N)cc1 (stereo not given),1,1.21,0.901,0.972,1.31,0.333,-0.902,0.507,1.06,-1.32 (inactive)
O=C1C=C(c2ccccc2)C(=O)C2=C1CC([C@H]1Oc3ccccc3S(=O)(=O)N3CCC[C@@H]13)=CC2,-0.105,0.154,-0.263,-0.472,0.316,0.669,-1.32,0.132,0.145,-1.49 (inactive)
O=C1[C@H]2C=C(I)[C@H](C[C@@H]2c2ccccc2)[C@@]12CO2,0.214,0.0555,-0.142,-0.347,0.742,0.111,0.949,0.334,-0.1,-0.218 (inactive)
C=C(CCCC)C(=O)CC[C@@H](OC(=O)c1ccccc1-c1ccccc1C(=O)O)c1ccccc1OCCO,0.397,0.421,-0.104,0.017,1.02,0.906,0.916,1.2,-0.191,-1.31 (inactive)
CC[C@@H]1C=C(C(=O)O)[C@H](c2ccc(OC)cc2)N1S(=O)(=O)c1ccc(C)cc1,-0.0418,0.521,0.359,-0.342,-0.055,-0.477,0.0749,0.112,0.164,1.04 (inactive)
O=C1O[C@H](c2ccccc2)[C@H](c2ccccc2)N2[C@H]1[C@@H](C(=O)O)[C@]1(C(=O)Nc3ccc(C#CCCO)cc31)[C@H]2c1ccc(OCCO)cc1,2.27,1.22,0.146,0.974,1.22,1.16,0.747,0.0897,1.17,-3.11 (inactive)

SMILES,composite z-score [1],composite z-score [2],composite z-score [3],composite z-score [4],composite z-score [5],composite z-score [6],z-score [7],composite z-score (Lefty1),composite z-score [8],z-score [9]
COc1ccc([Si](C)(C)[C@H]2[C@H](CCO)O[C@@]3(C(=O)N(Cc4cccc(N5C(=O)c6ccccc6Oc6ccccc65)c4)c4ccccc43)[C@@H]2C)cc1,0.551,0.838,-0.065,0.327,-0.424,0.649,0.302,-0.351,0.805,0.0939 (inactive)
C[N+](C)(C)CCCC[C@@H]1NC(=O)[C@H]2C[C@@H](C(=O)NCCCCCNC(=O)CS)[C@@H](c3cccc(OCCO)c3)N2C1=O,1.38,0.518,0.247,0.821,0.78,0.549,0.299,-0.383,0.343,-1.09 (inactive)
C=CCC(OC(C)=O)[C@@H]1[C@@H](N(Cc2ccc(-c3cccc(C(F)(F)F)c3)o2)C(=O)Cc2ccc(F)cc2)c2cc(OCCCO)ccc2N1C(=O)Cc1ccc2ccccc2c1 (stereo not given in full),0.114,-1.33,-0.216,-0.193,0.112,-0.599,0.696,-0.482,0.0382,-0.442 (inactive)
O=C(N1CCOCC1)[C@@]1(Cc2ccccc2)COC(c2ccc(OCCCO)cc2)=N1,2.69,1.23,0.674,0.767,-0.119,-0.445,-1.04,-1.1,0.603,-0.276 (inactive)
COc1ccc([Si](C)(C)[C@@H]2[C@@H](CC(=O)N(CCO)Cc3ccccc3)O[C@]3(C(=O)N(Cc4ccc(N5C(=O)c6cccc7cccc5c67)cc4)c4ccccc43)[C@H]2C)cc1,2.39,0.65,0.369,0.674,0.552,0.943,-0.216,0.449,0.934,-0.389 (inactive)
O=C(NC1CC1)[C@@H]1c2ccccc2C(=O)N(Cc2cc(C(F)(F)F)cc(C(F)(F)F)c2)[C@H]1c1ccc(CO)cc1,0.399,0.228,0.052,0.427,0.755,0.0292,-0.197,-0.291,0.416,-0.423 (inactive)
O=C(NCc1ccccc1)[C@@H]1c2ccccc2C(=O)N(Cc2ccc(OC(F)(F)F)cc2)[C@H]1c1ccc(CO)cc1,2.71,0.277,0.442,-0.222,0.616,0.0415,2.79,-0.9,-0.416,-0.828 (inactive)
CCCCN1CC=CC23O[C@@H]4/C=C\CCCOC(=O)C4[C@H]2C(=O)N(C(CO)C(C)C)[C@@H]3C1=O (stereo not given in full),0.0807,-0.654,-0.192,-0.458,0.0549,0.0877,-0.455,0.249,-0.0096,-0.0573 (inactive)
N#Cc1ccc(-c2cccc(=O)o2)cc1,0.212,0.651,0.111,0.474,0.268,0.185,-0.119,0.249,0.48,1.68 (inactive)
C=CCC(OC(C)=O)[C@@H]1[C@@H](N(Cc2cccc3ccccc23)C(=O)Cc2ccc(OC)cc2)c2cc(OCCCO)ccc2N1C(=O)c1ccc2ccccc2c1 (stereo not given in full),-0.185,-0.322,0.321,0.475,0.792,-0.0926,0.0343,0.143,0.453,0.851 (inactive)
COCCCNC(=O)[C@@H]1c2ccccc2C(=O)N(Cc2ccc(OC(F)(F)F)cc2)[C@H]1c1ccc(CO)cc1,1.54,1.11,1.79,0.654,1.14,0.722,2.03,0.541,0.316,-0.0459 (inactive)
OCCCC1=CC(c2ccc(CN3CCCC3)cc2)N(Cc2cccc(OC(F)(F)F)c2)CC1 (stereo not given),-0.299,-0.377,0.213,-0.575,0.611,0.215,1.17,0.326,-0.227,-0.222 (inactive)
C=CCOC(=O)[C@@H]1[C@H]2C(=O)O[C@H](c3ccccc3)[C@H](c3ccccc3)N2[C@H](c2ccc(OCCOC(=O)[C@H]3C[C@H]4C(=O)NCC(=O)N4[C@H]3c3cccc(OCCO)c3)cc2)[C@@]12C(=O)Nc1ccc(I)cc12,2.5,1.19,0.919,0.438,1.38,1.64,-1.09,1.34,0.734,-1.06 (inactive)
CC(=O)c1ccc(C(O)C2C=CC3C(=O)N(c4ccccc4)C(=O)C3N2Nc2ccc(C(C)C)cc2)cc1 (stereo not given),0.779,1.23,0.329,0.939,1.13,1.1,0.678,-0.212,1.17,-1.41 (inactive)
C=CCNC(=O)[C@H]1[C@@H]2C(=O)O[C@@H](c3ccccc3)[C@@H](c3ccccc3)N2[C@@H](c2ccc(OCCO)cc2)[C@]12C(=O)Nc1ccccc12,2.03,0.905,0.624,0.861,-0.034,-0.342,-0.287,-0.0965,1.22,-0.0907 (inactive)
N#Cc1ccc(C(O)C2C=CC3C(=O)NC(=O)C3N2Nc2ccc(Cl)cc2Cl)cc1 (stereo not given),0.299,0.534,0.352,0.732,-0.0644,-0.164,1.28,-0.781,1.08,0.293 (inactive)
